Results published in PubChem BioAssay AID2013 (Sanford-Burnham Center for Chemical Genomics, 2009).
About 370 (0.13%) of roughly 290,000 compounds were called active. Shown is part of a subset that was picked to be rich in actives. Measured potencies and affinities stand elsewhere. A number with no mark means an inactive call.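 Rule for the calls: active = spots per cell inhibited over 60%, with over 100 cells counted and total cytoplasm intensity under 500,000; inconclusive = wells with under 100 cells, flagged as likely toxic; inactive = the rest.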

What follows are compounds tested against G-protein coupled receptor 55 (Homo sapiens) (UniProt Q9Y2T6) (assay: inhibition of LPI-stimulated GPR55 beta-arrestin translocation – imaging, U2OS, beta-arrestin-GFP, LPI agonist, primary screen (AID 2013;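 note: U2OS cells stably carrying GPR55 and arrestin-GFP stimulated by 5 µM LPI near EC80; imaged beta-arrestin-GFP aggregate spots per cell after agonist stimulation; plate controls were LPI-stimulated DMSO wells for no effect and DMSO wells without LPI for full effect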)). Conditions: LPI antagonism, at 10 µM, stronger effect = higher value.
G-protein coupled receptor 55 (Homo sapiens), sequence (Q9Y2T6 whole entry, looked up): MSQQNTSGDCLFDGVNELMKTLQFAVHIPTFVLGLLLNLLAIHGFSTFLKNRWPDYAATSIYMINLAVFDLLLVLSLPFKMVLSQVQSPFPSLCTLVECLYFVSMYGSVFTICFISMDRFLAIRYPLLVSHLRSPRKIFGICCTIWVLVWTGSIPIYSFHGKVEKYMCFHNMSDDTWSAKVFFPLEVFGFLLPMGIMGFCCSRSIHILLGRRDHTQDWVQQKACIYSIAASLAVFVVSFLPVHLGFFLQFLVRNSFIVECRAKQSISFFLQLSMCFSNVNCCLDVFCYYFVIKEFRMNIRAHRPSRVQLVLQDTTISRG

SMILES | inhibition
CCc1nnc(NC(=O)c2ccc3c(c2)C(=O)N(CC(C)C)C3=O)s1 | 3.7%
COc1ccc(C(=O)NC(=S)Nc2ccccc2N2CCOCC2)cc1Br | 0.4%
Cc1ccccc1C(=O)Nc1ccc(S(=O)(=O)Nc2onc(C)c2C)cc1 | 6.6%
CCCNC(=O)c1ccc(C2SCC(=O)N2Cc2ccccc2)cc1 (stereo not given) | 0%
N#C/C(=C\c1ccccc1Br)C(=O)NC1CC1 | -17.2%
O=S(=O)(c1ccc(F)cc1)N1CCCc2ccccc21 | 93.9% (active)
CC(=O)Nc1ccc(NC(=O)c2ccc(C)c(S(=O)(=O)Nc3cccc(C)c3)c2)cc1 | -3.1%
COc1ccc2c(c1)NC(c1ccc(N(C)C)cc1)c1cccn1-2 (stereo not given) | 67% (active)
CCCC(=O)NC(c1ccccc1Cl)c1ccc2cccnc2c1O (stereo not given) | 11.4%
O=C1c2ccccc2C(=O)N1Cc1cc(-c2ccccc2)no1 | -7.7%
COC(=O)c1sc(NC(=O)/C=C/c2ccc(C)cc2)nc1C | 16.9%
O=C(N1CCC(n2nc(-c3ccccc3)oc2=O)CC1)C1(c2ccccc2)CC1 | -6.7%
COc1cc(NS(=O)(=O)c2ccc(Nc3nc(-c4cccc([N+](=O)[O-])c4)cs3)cc2)nc(OC)n1 | 0.2%
CC(C)(C)c1nn(-c2ccccc2)c2[nH]c(=O)c(CNCc3ccco3)cc12 | 39.5%
Cc1[nH]c2ccccc2c1C(=O)CSc1nc2ccccc2c(=O)n1CCCN1CCOCC1 | -7.3%
Cc1ccc(/C=C2/NC(=O)N(Cc3ccccc3F)C2=O)o1 | -7.6%
C1CN(c2nc(N3CCOCC3)nc(N3CCOCC3)n2)CCO1 | 8.7%
COc1ccccc1CN(CC(=O)NCc1ccc(F)cc1)C(=O)c1csnn1 | 4%
O=C(N/N=C/c1ccc(OC(=O)c2ccccc2Cl)cc1)c1cc(O)cc(O)c1 | 4.4%
CC(=O)Nc1ccc(S(=O)(=O)NNC(=O)C2CCCCC2)cc1 | 0.1%
COC(CNC(=O)c1ccc2c3c(onc13)-c1ccccc1C2=O)OC | 99.4% (active)
c1ccc(CN2CCC(Nc3nc(-c4cccnc4)nc4ccccc34)CC2)cc1 | 21.2%
N=c1c2c(ncn1CCCO)Oc1cc(O)ccc1C2c1ccccc1 (stereo not given) | 33.6%
Cc1ccc2cccc(Oc3ncnc4scc(-c5ccccc5)c34)c2n1 | 77.9% (active)
Cc1nn2c(N3CCOCC3)cc(C(C)(C)C)nc2c1-c1ccc(Cl)cc1 | -7.5%
